Assay results reported in the supplement of paper PMC10127200.
Where a name gives a salt, the structure may show the parent alone.

Experiments:
Test in all cases: Euclidean distance of Cell Painting phenotypic profile (signed KS, 77 features) to DMSO centroid (dimensionless distance); 5 or 10 uM (library dependent); higher = stronger phenotypic change vs DMSO (phenoactivity)
Conditions in all cases: 48 h
786-O = tested on: 786-O
Method in brief: (§1)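 Phenoactivity is defined as the Euclidean distance from a compound profile to the median vehicle profile. Each profile comprised 77 Harmony features, scored as signed Kolmogorov-Smirnov statistics versus same-plate vehicle wells, then plate-position corrected, correlation-weighted and replicate-averaged at the top dose. Five cancer lines and one healthy fibroblast line were exposed to library compounds for 48 h at 10 or 5 uM (0.1% DMSO final).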

A549 = tested on: A549
Method in brief: as §1

DU145 = tested on: DU145
Method in brief: as §1

FB = tested on: FB
Method in brief: as §1

HEPG2 = tested on: HEPG2
Method in brief: as §1

OVCAR4 = tested on: OVCAR4
Method in brief: as §1

SMILES | Euclidean distance (786-O) | Euclidean distance (A549) | Euclidean distance (DU145) | Euclidean distance (FB) | Euclidean distance (HEPG2) | Euclidean distance (OVCAR4)
COc1ccc2c(O[C@@H]3C[C@H]4C(=O)N[C@]5(C(=O)NS(=O)(=O)C6CC6)C[C@H]5/C=C\CCCCN(C)C(=O)[C@@H]4C3)cc(-c3nc(C(C)C)cs3)nc2c1C [Simeprevir] | 1.38 | 2.3 | 1.29 | 0.939 | 0.799 | 1.23
CC(C)OC(=O)C(C(=O)OC(C)C)=C1SC=CS1 [Malotilate] | 1.94 | 1.09 | 0.92 | 1.39 | 1.08 | 1.29
CCC(=O)O[C@@H]1CC(=O)O[C@H](C)C/C=C/C=C/[C@H](O)[C@H](C)C[C@H](CC=O)[C@H](O[C@@H]2O[C@H](C)[C@@H](O[C@H]3C[C@@](C)(O)[C@@H](OC(=O)CC)[C@H](C)O3)[C@H](N(C)C)[C@H]2O)[C@H]1OC [Midecamycin] | 0.98 | 1.59 | 0.874 | 1.31 | 1.08 | 1.07
COc1cc(Nc2ncc(F)c(Nc3ccc4c(n3)N(COP(=O)(O)O)C(=O)C(C)(C)O4)n2)cc(OC)c1OC [R788 (Fostamatinib) Disodium] | 1.37 | 2.39 | 2.15 | 3.19 | 0.696 | 2.19
CC(C)COCC(CN(Cc1ccccc1)c1ccccc1)N1CCCC1 (stereo not drawn) [Bepridil hydrochloride] | 1.64 | 2.55 | 2.06 | 1.65 | 1.94 | 1.73
Nc1ccc(S(=O)(=O)Nc2ccnn2-c2ccccc2)cc1 [Sulfaphenazole] | 0.816 | 0.571 | 1.03 | 0.58 | 0.469 | 1.26
CC(=O)O[C@H]1CC[C@@]2(C)C(=CC[C@@H]3[C@@H]2CC[C@]2(C)C(c4cccnc4)=CC[C@@H]32)C1 [Abiraterone Acetate] | 1.52 | 1.19 | 0.94 | 0.94 | 0.44 | 0.818
Cc1onc(-c2ccccc2)c1-c1ccc(S(N)(=O)=O)cc1 [Valdecoxib] | 1.12 | 1.19 | 0.983 | 1.21 | 0.509 | 1.58
NC1=NCC2c3ccccc3Cc3ccccc3N12 (stereo not drawn) [Epinastine HCl] | 1.16 | 1.15 | 1.13 | 1.2 | 0.717 | 1.43
O=C(O)c1ccccc1C(=O)Nc1ccc(S(=O)(=O)Nc2nccs2)cc1 [Phthalylsulfathiazole] | 1.08 | 1.02 | 0.914 | 1.11 | 0.685 | 0.869
CCOC(CN1CCN(CC(C)C(=O)c2ccccc2)CC1)c1ccccc1 (stereo not drawn) [Eprazinone 2HCl] | 1.87 | 1.02 | 1.2 | 1.38 | 1.56 | 1.28
COc1ccc(CCNCC(O)COc2cccc(C)c2)cc1OC (stereo not drawn) [Bevantolol hydrochloride] | 1.02 | 0.717 | 1.07 | 1.21 | 0.573 | 1.03
N=C(N)N/N=C/c1c(Cl)cccc1Cl [Guanabenz Acetate] | 1.25 | 1.29 | 1.12 | 0.609 | 0.842 | 1.77
O=c1c(O)c(-c2ccc(O)c(O)c2)oc2cc(O)ccc12 [Fisetin] | 0.642 | 0.833 | 1.17 | 0.987 | 0.906 | 0.911
NC(=O)[C@@H]1CCCN1C(=O)[C@H](Cc1c[nH]cn1)NC(=O)[C@@H]1CCC(=O)N1 [Protirelin] | 1.34 | 0.937 | 0.758 | 1.31 | 0.44 | 0.947
COCC(=O)NC/C=C/c1ccc2ncnc(Nc3ccc(Oc4ccc(C)nc4)c(C)c3)c2c1 | 0.785 | 1.34 | 1.13 | 0.952 | 0.896 | 0.777
Cc1cn([C@H]2C=C[C@@H](CO)O2)c(=O)[nH]c1=O [Stavudine (d4T)] | 1.64 | 1.46 | 0.564 | 0.969 | 0.716 | 1.06
Clc1ccccc1CN1CCc2sccc2C1 [Ticlopidine HCl] | 1.29 | 1.12 | 1.3 | 1.59 | 0.746 | 1.56
CCOC(=O)c1c(CSc2ccccc2)n(C)c2cc(Br)c(O)c(CN(C)C)c12 [Arbidol HCl] | 1.37 | 1.41 | 2.16 | 1.38 | 1.34 | 1.63
CC(C)(C)c1cc(NC(=O)Nc2ccc(-c3cn4c(n3)sc3cc(OCCN5CCOCC5)ccc34)cc2)no1 [Quizartinib (AC220)] | 3.28 | 2.67 | 1.42 | 1.43 | 2.93 | 1.37
C[n+]1c2ccccc2nc2ccccc21 [Phenazine methosulfate] | 5.13 | 2.82 | 4.95 | 4.99 | 3.66 | 2.78
COc1cccc2cc(-c3nc([C@H]4CC[C@H](C(=O)O)CC4)n4ncnc(N)c34)[nH]c12 | 2.33 | 2.18 | 1.44 | 3.76 | 2.92 | 3.56
O=C(O)c1ccccc1OP(=O)(O)O [Fosfosal] | 0.982 | 0.849 | 0.86 | 0.671 | 0.711 | 1.11
N#CC(c1ccc(Cl)cc1)c1c(Cl)cc(-n2ncc(=O)[nH]c2=O)cc1Cl (stereo not drawn) [Diclazuril] | 1.07 | 1.53 | 0.762 | 1.53 | 2.11 | 1.22

SMILES | Euclidean distance (786-O) | Euclidean distance (A549) | Euclidean distance (DU145) | Euclidean distance (FB) | Euclidean distance (HEPG2) | Euclidean distance (OVCAR4)
NC1CCN(c2nc3c(cc2F)c(=O)c(C(=O)O)cn3-c2ccc(F)cc2F)C1 (stereo not drawn) [Tosufloxacin p-Toluenesulfonate Hydrate] | 0.975 | 1.03 | 0.829 | 1.12 | 0.47 | 1.3
CCn1c(=O)c(-c2cc(NC(=O)Nc3ccccc3)c(F)cc2Br)cc2cnc(NC)cc21 | 1.21 | 1.59 | 1.77 | 2.62 | 1.61 | 1.1
O=C(Nc1cccc(Nc2ncc(Br)c(NCCc3cnc[nH]3)n2)c1)N1CCCC1 | 2.94 | 3.51 | 3.14 | 3.05 | 2.43 | 3.33
CC(=O)Nc1nc2c(Oc3cc(-c4ccc(C(F)(F)F)cc4)ncn3)cccc2s1 | 0.826 | 0.619 | 0.706 | 0.556 | 0.84 | 0.981
CCC(=O)N1CC[C@H](Nc2ncnc3c2CN(c2cnc(OC)c(C(F)(F)F)c2)CC3)C1 [leniolisib(CDZ 173)] | 1.06 | 1.1 | 1.67 | 1.76 | 0.969 | 1.59
NC[C@H]1O[C@H](O[C@H]2[C@H](O[C@@H]3O[C@H](CO)[C@@H](O)[C@H]3O)[C@@H](O)[C@H](N)C[C@@H]2N)[C@H](N)[C@@H](O)[C@@H]1O [Ribostamycin Sulfate] | 1.45 | 1.17 | 1.23 | 0.806 | 0.615 | 1.22
CN[C@@H]1[C@H](O)[C@H](NC)[C@H]2O[C@@]3(O)C(=O)C[C@@H](C)O[C@H]3O[C@@H]2[C@H]1O [Spectinomycin 2HCl] | 1.1 | 0.735 | 0.979 | 1.48 | 0.555 | 0.972
O=C1c2c(O)cccc2C([C@@H]2O[C@H](CO)[C@@H](O)[C@H](O)[C@H]2O)c2cc(CO)cc(O)c21 (stereo partly drawn) [Aloin] | 1.2 | 0.555 | 0.756 | 0.842 | 0.479 | 0.881
Nc1c2c(nc3ccccc13)CCCC2 [Tacrine HCl] | 0.888 | 0.485 | 0.636 | 1.21 | 0.472 | 1.16
COc1cc2c(cc1OC)CC(=O)N(CCCN(C)C[C@H]1Cc3cc(OC)c(OC)cc31)CC2 [Ivabradine HCl] | 1.05 | 1.49 | 1.14 | 0.867 | 2.1 | 0.925
CCN[C@@H]1C[C@H](N)[C@@H](O[C@H]2OC(CN)=CC[C@H]2N)[C@H](O)[C@H]1O[C@H]1OC[C@](C)(O)[C@H](NC)[C@H]1O [Netilmicin Sulfate] | 1.12 | 0.92 | 1.18 | 0.946 | 0.625 | 0.916
CCN(CC)C(=O)/C(C#N)=C/c1cc(O)c(O)c([N+](=O)[O-])c1 [Entacapone] | 0.439 | 0.512 | 0.513 | 1.1 | 0.422 | 0.77
CCCc1nc(C(C)(C)O)c(C(=O)OCc2oc(=O)oc2C)n1Cc1ccc(-c2ccccc2-c2nnn[nH]2)cc1 [Olmesartan Medoxomil] | 2.78 | 2.49 | 2.38 | 3.38 | 3.32 | 3.28
CC1(C)S[C@@H]2[C@H](NC(=O)Cc3ccccc3)C(=O)N2[C@H]1C(=O)O [Penicillin G Sodium] | 1.04 | 0.576 | 1.12 | 0.979 | 0.871 | 1.93
O=C(O)COCCN1CCN(C(c2ccccc2)c2ccc(Cl)cc2)CC1 (stereo not drawn) [Cetirizine DiHCl] | 1.09 | 0.92 | 1.29 | 1.32 | 0.618 | 1.47
CNC(=O)c1cccc(-c2ccc3c(N4CCOC[C@@H]4C)nc(N4CCOC[C@@H]4C)nc3n2)c1 | 4 | 3.14 | 2.52 | 4.98 | 4.09 | 4.15
CN1CCN(Cc2ccc(Nc3ncc(Cl)c(Nc4ccccc4S(=O)(=O)N(C)C)n3)cc2)CC1 | 3.04 | 3.57 | 3.22 | 2.93 | 2.81 | 3.88
CC(C)NC(=O)COc1cccc(-c2nc(Nc3ccc4[nH]ncc4c3)c3ccccc3n2)c1 | 2.53 | 3.23 | 3.11 | 2.67 | 1.76 | 2.43
CNc1ncc(-c2ccc3c(=O)c(C(=O)O)cn(C4CC4)c3c2C)cc1C [Ozenoxacin] | 1.31 | 0.846 | 0.593 | 1.13 | 1.01 | 0.85
O=C(NS(=O)(=O)c1ccc(Br)s1)c1ccc(Cl)cc1Cl [Tasisulam] | 1.38 | 0.993 | 1.21 | 0.939 | 1.22 | 1.66
CNC(=O)c1cc(Oc2ccc(NC(=O)Nc3cc(C(C)(C)C)nn3-c3ccc4ncccc4c3)c(F)c2)ccn1 [DCC-2036 (Rebastinib)] | 2.89 | 3.75 | 4.62 | 2.57 | 2.72 | 2.63
COc1ccc(C2OCC3C(c4cc(OC)c(OC)c(OC)c4)OCC23)cc1OC (stereo not drawn) [Magnolin] | 0.904 | 0.78 | 1.05 | 1.02 | 0.56 | 0.966
Cc1cc(/C=C/c2ccc3cc(N(C)C)ccc3[n+]2C)c(C)n1-c1ccccc1 [pyrvinium] | 5.7 | 4.29 | 5.05 | 6.77 | 3.9 | 5.35
CC(=O)O[C@]1(C(C)=O)CC[C@H]2[C@@H]3C=C(C)C4=CC(=O)CC[C@]4(C)[C@H]3CC[C@@]21C [Megestrol Acetate] | 1.71 | 1.65 | 1.57 | 1.46 | 1.89 | 1.61
